About 1,300 (0.68%) of roughly 190,000 compounds were called active. Only a selection was taken, and actives are over-represented in it overall. Values without a mark were called inactive. Rule as the data show it: active = inhibition above about 50%; inactive = the rest.

The results in this text go back to PubChem BioAssay AID1220 (Sanford-Burnham Center for Chemical Genomics, 2008).

In this assay the target is Mannose-6-phosphate isomerase (Homo sapiens) (UniProt P34949). Nature of the assay: human PMI inhibitors, high substrate, primary screen, biochemical, fluorescence intensity, high mannose 6-phosphate (AID 1220). Particulars: recombinant PMI enzyme, coupled fluorescence intensity; at 20 µM; hits give high values.
Chain of Mannose-6-phosphate isomerase (Homo sapiens) (P34949 whole entry, looked up): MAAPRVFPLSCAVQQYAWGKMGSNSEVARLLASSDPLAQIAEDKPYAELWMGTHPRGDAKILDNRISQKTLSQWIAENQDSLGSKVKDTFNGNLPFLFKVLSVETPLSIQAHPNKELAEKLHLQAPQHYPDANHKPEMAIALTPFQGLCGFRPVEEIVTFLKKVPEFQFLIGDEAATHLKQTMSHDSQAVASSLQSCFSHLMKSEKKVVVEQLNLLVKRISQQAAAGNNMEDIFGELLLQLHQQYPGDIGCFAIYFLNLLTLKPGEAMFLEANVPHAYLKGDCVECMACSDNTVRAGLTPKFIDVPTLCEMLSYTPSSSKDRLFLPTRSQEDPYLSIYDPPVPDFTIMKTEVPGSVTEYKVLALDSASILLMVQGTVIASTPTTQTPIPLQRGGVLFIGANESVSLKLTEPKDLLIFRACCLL
A word on the inhibition: it is the drop in the measured response relative to a control, in per cent. Turning to `O=C(C/C=N/OCc1c(Cl)cccc1Cl)c1cnc(-c2ccccc2)s1`, the inhibition was 14.6%.
The value for `Cc1ccc2nsnc2c1S(=O)(=O)N(Cc1cc2cccc(C)c2[nH]c1=O)CC1CCCO1` (stereo not drawn) was 10.3%; that for `Cc1ccc(Cl)cc1NC(=S)N(CCCN1CCOCC1)Cc1ccco1` was -6.2%; that for `CCc1ccccc1N1CC23C=CC(O2)C(C(=O)OCC(C)C)C3C1=O` (stereo not drawn) was 7.8%.
Turning to `CC(=O)Oc1cc2oc(=O)cc(C)c2cc1OC(C)=O`, the inhibition is 55.7% (active).
Turning to `CCOc1cc(N2CCOCC2)c(OCC)cc1NC(=O)C(C)(C)C`, the inhibition was 27.9%.
For `COc1c(C(=O)NCCSC(C)(C)C)ccc2ccccc12`, the inhibition is 2.8%.
With `Cc1ccc(/C=C/C(=O)NCc2cccs2)cc1`, the inhibition was -6.3%.
The value for `Cc1cc(C(=O)COc2cccnc2[N+](=O)[O-])c(C)n1Cc1cccs1` was 64.4% (active); that for `COc1ccccc1N=Cc1c(C)[nH]n(-c2ccc(C)cc2C)c1=O` was 11.1%; that for `COCCNS(=O)(=O)c1cc(OC)ccc1OC` was 8.6%.
Regarding `O=C(O)C1CCCCC1C(=O)Nc1cccc2ccccc12` (stereo not drawn), the inhibition was 54.6% (active).
The value for `COc1ccc(OC)c2c1CCC2=O` was -2.6%; that for `COc1cccc(N=Cc2ccc(O)cc2O)c1` was 52.5% (active).
The value for `COc1ccc(N2CCN(CCC3Oc4cc([N+](=O)[O-])ccc4NC3=O)CC2)cc1` (stereo not drawn) was 38.8%; that for `CN(C)c1ccc(C(=O)/C=C/c2ccco2)cc1` was 38.7%.
With `O=C(/C(=N/N=C/c1ccc(O)c(O)c1O)c1ccccc1)c1ccccc1` the figure was 30.5%; with `Cc1ccc(C)c(S(=O)(=O)N/N=C2/CCCc3ccccc32)c1`, -29.2%; with `Cc1cccc(NC(=O)NCC(F)(F)F)n1`, -6.3%.
As to `COc1ccc(N(C(=O)Cn2nnc3ccccc32)C(C(=O)NC(C)(C)C)c2ccc(OC)c(O)c2)cc1` (stereo not drawn), the inhibition is -4%.
For the molecule `Nc1nonc1N1CCCCC1`, the inhibition was 13.1%.
The value for `c1ccc2c(c1)nc1sccn12` was -4.9%; that for `O=C(Nc1ccccc1)C1=C[C@H](c2csc3ccccc23)C[C@H](OCCCCO)O1` was 12.8%.
The value for `Nc1nc(NCc2ccco2)nn1-c1ccccc1` was 2%; that for `COc1cccc(CNC(=O)CC(NC(C)=O)c2ccccc2)c1` (stereo not drawn) was 1%.
`COc1ccc(-n2c(C(C)(C)C)csc2=Nc2c(C)n(C)n(-c3ccccc3)c2=O)cc1`: the inhibition is 5.7%.
The value for `O=C(O)CCn1c2c(c3ccccc31)CCCC2` was 8.9%; that for `Cc1ccc(Nc2c([N+](=O)[O-])ccc3c2=NC2(CCCCC2)N=3)cc1` was 50.8% (active); that for `COc1cc2c(cc1/C=C/C(=O)O)OC(C)C2` (stereo not drawn) was 13.7%.
With `CN1C(=O)CC(C(=O)O)SC1=Nc1ccc(F)cc1` (stereo not drawn) the figure was -4.1%; with `COc1cccc(NC(=O)c2ccncc2)c1`, 6%; with `CCOc1cc(N2CCOCC2)c(OCC)cc1NC(=O)Cc1cccc2ccccc12`, -0.6%.
In the case of `O=C(Oc1cccc2c(OC(=O)N3CCCC3)cccc12)N1CCCC1`, the inhibition was 57.3% (active).
Consider `CC(C)C(NC(=O)c1ccc(Br)cc1)C(=O)NC1=NCCS1` (stereo not drawn), for which the inhibition is -3%.
As for `COc1ccc(CCN(C)CCCN2CC(c3ccccc3)CC2=O)cc1OC` (stereo not drawn), the inhibition was -9.7%.
With `CCn1ncc(NC(=S)NCCc2ccccc2)c1C(N)=O` the figure was 5.4%; with `Cc1ccc(N=Cc2c(O)[nH]c3ccccc23)c([N+](=O)[O-])c1`, -4.1%; with `O=C(NC(=S)Nc1ccc2ncccc2c1)c1ccccc1`, 55.9% (active).
`CCCCSc1cnn(-c2ccccc2)c(=O)c1SCCCC`: the inhibition was 5.9%.
Turning to `C=CCN1C(=NC(=O)CCC)SC2CS(=O)(=O)CC21` (stereo not drawn), the inhibition was -8.2%.
Consider `Cc1occc1C(=O)NNC(=S)NCc1ccc(Cl)cc1`, for which the inhibition was -4.2%.
The value for `Clc1ccc(-c2ccc(C=Nc3ccc(N4CCOCC4)cc3)o2)c(Cl)c1` was 47.6%; that for `Cn1c(Cn2c(=O)sc3ccccc32)nnc1SCC(=O)NCC1CCCO1` (stereo not drawn) was 2.5%.
With `CCCC(=O)NC(c1ccc(N(C)C)cc1)c1c(O)ccc2ccccc12` (stereo not drawn) the figure was 54.8% (active).
With `O=C(CN1CCOc2ccccc21)N1CCCC1` the figure was 3.6%.
In the case of `S=C(Nc1ccc(Cl)cc1)Nc1ccc2cn[nH]c2c1`, the inhibition was 56.6% (active).
As for `CCn1cc(C(=O)O)c(=O)c2cnc(N3CCN(C(=O)Nc4cccc5ccccc45)CC3)nc21`, the inhibition was 58.3% (active).
The value for `CC(=C1C2C=CC1C1C(=O)NC(=O)C21)c1ccccc1` (stereo not drawn) was 3.8%; that for `Cc1ccc2cccc(N)c2n1` was 56.5% (active); that for `Cc1c(C(=O)Oc2cccc3cccnc23)oc2ccccc12` was 50% (active).
With `COc1ccc(C(=O)Nc2cccc(C(C)=O)c2)cc1OC` the figure was -4.1%; with `CC1(C)OC(C)(C)/C(=C/Nc2ccccc2)C1=O`, 0.4%; with `O=[N+]([O-])c1ccc(Oc2cccc3cccnc23)c([N+](=O)[O-])c1`, 11.4%.
With `Cc1ccccc1Nc1c([N+](=O)[O-])ccc2c1=NC1(CCCCC1)N=2` the figure was 38.7%.
For the molecule `CC(=O)n1cc([C@H]2C=C(C(=O)NCc3ccccc3)O[C@@H](OCCCCO)C2)c2ccccc21`, the inhibition was 46.3%.
The value for `Cc1ccccc1-n1c(=O)cc(N2CCC3(CC2)OCCO3)[nH]c1=O` was 7%; that for `CCC(C)C(NC(=O)c1ccc(Cl)cc1Cl)C(=O)O` (stereo not drawn) was 1.7%; that for `C=CCSc1nnc(NC(=O)CSc2nc3ccccc3[nH]2)s1` was 4.3%.
With `COCCOc1ccc(C(F)(F)F)cc1N` the figure was 8.3%.
With `Cc1cc(C(=O)C(=O)O)c(C)n1-c1ccc(Cl)c(Cl)c1` the figure was -3%; with `Cc1ccc(N=C2NC(=O)c3cc([N+](=O)[O-])ccc32)cc1`, 6.9%; with `Cc1cc(N)ccc1-n1c(C)ccc1C`, 69.4% (active).
On to `COc1ccc(C(=O)N2CCN(Cc3ccccc3C)CC2)cc1OC`, for which the inhibition was -3.6%.
With `Cc1nn(-c2ccccn2)c2c1-c1nc(N)ncc1CC2`, the inhibition is 40.6%.
`Clc1ccc(CNc2ccccc2NCc2ccc(Cl)nc2)cn1`: the inhibition was 53.8% (active).
Consider `COc1ccc(CC(=O)Nc2ccccc2N2CCOCC2)cc1OC`, for which the inhibition was -2.2%.
On to `Cc1c(Cl)cccc1NC(=O)Cn1cc(C(F)(F)F)cc(Cl)c1=O`, for which the inhibition is -5.8%.
With `c1cc2[nH]snc2c2nc(C3CC3)nc12` the figure was 54.2% (active); with `CCCc1nc2c(=O)[nH]c3ccccc3c2o1`, -0.9%.
The value for `O=C(CN1C2CCCC1CC(NC(=O)c1ccccc1)C2)Nc1nccs1` (stereo not drawn) was -12.4%; that for `CCOC(=O)CC(NS(=O)(=O)c1ccc(OC)c(C)c1)c1cccc([N+](=O)[O-])c1` (stereo not drawn) was 12.1%.
With `CN(CC#CC1(O)c2ccccc2-c2ccccc21)Cc1ccccc1` the figure was 0.8%; with `COc1cc(/C=C2/CCc3ccccc3C2=O)cc(OC)c1OC`, 23.1%.
In the case of `CCCC12CN3CCN(CC(C3)/C1=N\NC(=O)c1ccccc1Cl)C2`, the inhibition is -11.2%.
`COc1cccc(C=Nc2ccc3c(c2)OCCO3)c1O`: the inhibition was 34.6%.
Regarding `CCCCC(=O)Nc1cc(OC)c(NC(=O)C2CCCCC2)cc1OC`, the inhibition was 2.5%.
With `Cn1cc(/C=N\O)nc2c(=O)n(-c3ccccc3)c(=O)nc1-2` the figure was 56.5% (active).
With `COc1ccc(C)cc1-n1c(SCC(=O)Nc2cc(C)on2)nc2ccccc2c1=O` the figure was 10.8%; with `CCOc1ccc(N2CSC3=C(C#N)C(c4ccco4)CC(=O)N3C2)cc1` (stereo not drawn), -62.8%; with `Cc1ccc2ccc(C(Nc3ccccn3)c3ccccc3)c(O)c2n1` (stereo not drawn), 11.4%.
The value for `Cc1cccc(C)c1NC(=O)CC1SC2=NCCN2C1=O` (stereo not drawn) was 6.8%; that for `COC(=O)C1=C(C)N(Cc2ccco2)C(=O)/C1=C\c1ccc(N(C)C)cc1` was 19.7%.
As for `CC(CCc1ccccc1)NC(=O)CN1CCc2ccccc2C1` (stereo not drawn), the inhibition was 3.9%.
As for `CCOc1cc(NC(=S)NCC2CCCO2)c(OCC)cc1NC(=O)c1ccc(F)cc1` (stereo not drawn), the inhibition is 54.9% (active).
For the molecule `CCCS(=O)(=O)C(=C(Nc1ccccc1)Nc1ccccc1)S(=O)(=O)CCC`, the inhibition was -4.7%.
The value for `Nn1cnnc1N/N=C/c1cc([N+](=O)[O-])c(Cl)cc1Cl` was -35.2%.
With `Cc1ccc(-c2ccc(/C=N/N3C(=O)C4C5C=CC(CC5)C4C3=O)o2)c([N+](=O)[O-])c1` (stereo not drawn) the figure was 33.2%; with `O=C(CCCSc1nc2ccccc2s1)NC1=NCCS1`, 1.7%; with `COC(=O)C1=C2SC(C)C(=O)N2C(N)=C(C#N)C1c1cc(OC)c(OC)c(OC)c1` (stereo not drawn), 24.2%.
On to `Cc1ccsc1/C=C/c1ccc2cccc(O)c2n1`, for which the inhibition is -8.2%.
Take `CCOC(=O)C1=C(N)N2C(=O)C(C)SC2=C(C(=O)OC)C1c1cccc(OC)c1` (stereo not drawn): the inhibition was 2.8%.
With `CCc1ccccc1N1CSC2=C(C#N)C(c3ccccc3F)CC(=O)N2C1` (stereo not drawn) the figure was -5.1%.
In the case of `CCCCC(=O)NC(c1ccco1)c1c(O)ccc2ccccc12` (stereo not drawn), the inhibition is 30.3%.
Turning to `Cc1coc2c1c(C)cc1oc(=O)c(Cc3ccccc3)c(C)c12`, the inhibition is -11.6%.
Turning to `O=C(COC(=O)Cc1ccccc1[N+](=O)[O-])NCc1ccccc1Cl`, the inhibition is -4%.
With `Cc1c(CN2CCCCC2)c(O)n(CCCO)c(=O)c1C#N` the figure was 52.1% (active).
With `COc1ccccc1NC(=O)C1=C(C)NC(=O)NC1c1ccccc1[N+](=O)[O-]` (stereo not drawn) the figure was 19.9%; with `COc1cc(-c2nnc(SCC(=O)OC3CCCCC3)o2)cc(OC)c1OC`, 5.5%.
